This note sets out measurements from PubChem BioAssay AID588342 (National Center for Advancing Translational Sciences (NCATS), 2011).

The whole screen tested about 360,000 compounds, of which about 25,000 (6.9%) were called active. Roughly 9% stayed inconclusive and do not appear here. Only a selection was taken, and actives are over-represented in it overall. A number with no mark means an inactive call. The call rests on the fitted dose curve; in most records, active means well fitted inhibition curve with a large enough effect; inconclusive means small, poorly fitted or top-dose-only effect; inactive means flat fitted curve, though single readings scatter.
Potency means the concentration at half of the fitted maximal effect.

Chain of Luciferin 4-monooxygenase (Photinus pyralis) (P08659 whole entry, looked up): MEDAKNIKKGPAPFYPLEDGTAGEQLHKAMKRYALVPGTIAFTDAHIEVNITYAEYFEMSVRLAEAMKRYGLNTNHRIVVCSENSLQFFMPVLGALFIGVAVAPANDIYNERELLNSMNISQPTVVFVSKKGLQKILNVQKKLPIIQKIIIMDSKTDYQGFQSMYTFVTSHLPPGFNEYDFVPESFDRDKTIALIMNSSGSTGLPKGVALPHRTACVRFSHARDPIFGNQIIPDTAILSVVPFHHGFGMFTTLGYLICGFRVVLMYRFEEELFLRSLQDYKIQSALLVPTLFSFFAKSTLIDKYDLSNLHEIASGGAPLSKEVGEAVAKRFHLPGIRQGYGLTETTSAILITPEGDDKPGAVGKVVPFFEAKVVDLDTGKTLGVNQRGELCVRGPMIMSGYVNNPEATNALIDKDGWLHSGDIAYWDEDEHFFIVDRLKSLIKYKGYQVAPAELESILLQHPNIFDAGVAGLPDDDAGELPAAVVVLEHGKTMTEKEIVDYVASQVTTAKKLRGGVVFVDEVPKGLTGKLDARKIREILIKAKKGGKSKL

This assay has as its target Luciferin 4-monooxygenase (Photinus pyralis) (UniProt P08659). The assay can be described thus: qHTS profiling assay for firefly luciferase inhibitor/activator using purifed enzyme and Km concentrations of substrates (counterscreen for miR-21 project). Further: nearly all actives have a fitted effect of over 55% in size.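 On activity change, negative = inhibition: plate controls were vehicle for no effect and reference inhibitor for full effect.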 The note with it: purified FLuc, luminescence inhibition; series mostly up to 57.5 µM; activity change, negative = inhibition: at the top concentration. Put shortly: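 Purified P. pyralis luciferase (10nM final) with 10uM D-luciferin and 10uM ATP (Km levels) in 50mM Tris acetate pH 7.5, 10mM Mg acetate, 0.01% Tween-20, 0.05% BSA; qHTS 6-point titration, ~60 µM downward; luminescence read.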
On to `COC(=O)c1ccccc1NS(=O)(=O)c1ccc2[nH]c(=O)[nH]c2c1`, for which the “activity change, negative = inhibition” value was -2.28%. Consider `c1ccc2sc(NN=C3CCCC3)nc2c1`, for which the Potency was 2.69 µM (active). For `CCOC(=O)c1nc(-c2ccc3c(c2)OCO3)[nH]c1C`, the Potency is 15.1 µM (active). For `CCc1ccc(NC(=O)CN2C(=O)CSC2=O)cc1`, the Potency is 10.7 µM (active). As for `O=C(CSc1nc2ccccc2c(=O)n1CCCO)NC1CC1`, the “activity change, negative = inhibition” value was 0.433%.

As for `Cc1ccc(NC(=O)c2cc(-c3ccccc3O)n[nH]2)cc1C`, the “activity change, negative = inhibition” value is -1.11%. On the same count and under the same terms, then `CCOc1ccc(-c2nnn(CC(=O)N3CCN(c4ccc(F)cc4)CC3)n2)cc1OCC`, with 4.38%; and `CCCCCN1CC(O)=C(c2nc(-c3ccc(Cl)cc3)cs2)C1=N`, with -2.37%.

Take `Cn1c(=O)[nH]c(=O)c2c1nc(CN1CCN(c3ccccc3F)CC1)n2CCc1ccccc1`: the “activity change, negative = inhibition” value is 1.71%. As for `COC(=O)c1ccc(NC(=O)C(C)N2C(=O)c3ccccc3C2=O)cc1` (configuration not stated), the “activity change, negative = inhibition” value is -2.02%.

On to `CCOC(=O)c1ccc(NC(=O)Cn2c(=O)n(-c3ccc(C)cc3)c(=O)c3c2cnn3C)cc1`, for which the “activity change, negative = inhibition” value was 3.7%. Regarding `CC1=Nc2cc(C(=O)N3CCC(C)CC3)ccc2Sc2ccc(Cl)cc21`, the “activity change, negative = inhibition” value was 2.21%. As to `Cc1ccc2oc(C(=O)Nc3ccc(S(=O)(=O)N4CCCCCC4)cc3)cc(=O)c2c1`, the “activity change, negative = inhibition” value is -1.02%. Regarding `O=C(CCc1nc(CN2CCN(S(=O)(=O)c3ccc(Cl)cc3)CC2)no1)N1CCCCC1`, the “activity change, negative = inhibition” value was -5.93%.

In the case of `CCc1nn(CC(=O)N2CCN(c3ccc(Cl)cc3)CC2)c(=O)c2cc3occc3n12`, the “activity change, negative = inhibition” value was -18.2%. Consider `O=[N+]([O-])c1cc(S(=O)(=O)NCCc2ccccn2)ccc1Cl`, for which the “activity change, negative = inhibition” value was 3.12%. With `C/C(=N/NC(=O)c1ccncc1)c1ccc2c(c1)OCO2`, the “activity change, negative = inhibition” value is -13.6%. Still for that read-out and setting: with `Cc1ccc(Cn2c(CCCNC(=O)C3CCCCC3)nc3ccccc32)cc1` the figure was -16.9%.

As for `Cc1ccc(F)cc1S(=O)(=O)Nc1cccc(C(=O)N2CCCC(C(N)=O)C2)c1` (configuration not stated), the “activity change, negative = inhibition” value is 1.32%. Turning to `Cc1cc(NC(=O)C2CCC(CNS(=O)(=O)c3ccc(Br)s3)CC2)ccc1Br` (configuration not stated), the “activity change, negative = inhibition” value was -17.6%. Still for that read-out and setting: then `CCOc1cc(C2C(C(=O)Nc3ccc(OC)cc3)=C(C)Nc3nc(SC)nn32)ccc1O` (configuration not stated), with -0.395%. The same measure, in the same setting: then `CCCn1c2ccccc2c2cnn(CC(=O)N3CCCC(C(=O)OCC)C3)c(=O)c21` (configuration not stated), with -3.29%. As for `COc1ccc(OCCn2cc(C(=O)C3CCCCC3)c3ccccc32)cc1`, the “activity change, negative = inhibition” value was 2.81%. Take `O=C(CCS(=O)(=O)c1cc(Br)cc2c1N(C(=O)C1CC1)CC2)Nc1ccc(C(F)(F)F)cc1`: the “activity change, negative = inhibition” value is -0.598%. Turning to `CC1=C(c2ccc(C)cc2)S(=O)(=O)NC1=NCCCN1CCN(c2cc(C)ccc2C)CC1`, the “activity change, negative = inhibition” value was -0.583%. As for `COc1ccccc1N1CCN(/N=C\C(Br)=C\c2ccccc2)CC1`, the Potency is 16.9 µM (active). Same read-out and setting: then `CCOc1cccc(/C=C/c2ccc3ccccc3n2)c1OC(C)=O`, with 7.57 µM (active).

On to `Cc1cccc(NC(=O)/C=C/c2ccc3c(c2)OCO3)n1`, for which the Potency was 0.849 µM (active). As to `COc1ccc(S(=O)(=O)Nc2ccc3cn[nH]c3c2)cc1[N+](=O)[O-]`, the “activity change, negative = inhibition” value is 2.65%. On to `CN1C(=O)c2ccccc2Sc2ccc(NC(=O)Cc3ccc(Cl)cc3)cc21`, for which the “activity change, negative = inhibition” value was -4.82%. With `CCS(=O)(=O)C1=NSC2=NC(=O)/C(=C\c3ccc(OS(=O)(=O)c4ccccc4)cc3)C(=N)N21`, the “activity change, negative = inhibition” value was -9.36%. `O=C(Nc1ccc(-c2nnc(-c3ccccc3)o2)cc1)C1CCCO1` (configuration not stated): the Potency was 3.38 µM (active). `CCC(=O)Nc1ccc(C)cc1-c1nc2ccccc2n(Cc2ccccc2)c1=O`: the “activity change, negative = inhibition” value was -1.05%.

`COc1ccc(CNC(=O)Cn2nnc(-c3ccc(S(C)(=O)=O)cc3)n2)cc1`: the “activity change, negative = inhibition” value is -0.976%. Still for that read-out and setting: with `COc1ccc(OC)c(NC(=O)CSC2=Nc3ccccc3C3=NC(CC(=O)NCc4ccc(F)cc4)C(=O)N23)c1` (configuration not stated) the figure was -11%. As to `COc1ccc(NC(=O)c2sccc2SCC#N)cc1`, the Potency is 13.5 µM (active). The same measure, in the same setting: then `COc1ccc(C2CC(c3cccs3)=NN2c2ccccc2)cc1` (configuration not stated), with 21.3 µM (active). `CN(C(=O)COc1ncnc2c1cnn2-c1ccccc1)C1CCCCC1`: the “activity change, negative = inhibition” value was 4.1%. Still for that read-out and setting: with `Cc1ccc(Cn2cc(CCC(=O)NCc3ccc(OC(C)C)cc3)c3ccccc32)cc1` the figure was 3.04%.

On to `CCOc1ccc(C(O)Cc2nc3ccccc3n2C)cc1` (configuration not stated), for which the “activity change, negative = inhibition” value is -11.3%. The same measure, in the same setting: then `O=C1N/C(=N\N=C\c2ccco2)SC1Cc1ccc(F)cc1` (configuration not stated), with -0.419%; and `COc1ccc(C2NC(=O)N(C)C3=C2C(=O)N(c2ccc(C(=O)O)cc2)C3)cc1` (configuration not stated), with -6.88%.

As to `COc1cc(CN(CC2CCCO2)C(=O)c2ccccc2F)cc(OC)c1OC` (configuration not stated), the “activity change, negative = inhibition” value is -0.254%. For `O=C(Nc1ncc([N+](=O)[O-])s1)C1COc2ccccc2O1` (configuration not stated), the Potency was 21.3 µM (active). In the case of `COc1cccc(NC(=O)CN2CCN(c3nc(-c4cccc(OC)c4)cs3)CC2)c1`, the “activity change, negative = inhibition” value was -18.5%. With `CSc1ccc(CCNC(=O)c2cc(C)nc3c2c(C)nn3-c2cccc(F)c2)cc1`, the “activity change, negative = inhibition” value was -1.61%. Same read-out and setting: with `CC(=O)Nc1ccc(S(=O)(=O)Nc2ccc(N3CCOCC3)c(F)c2)cc1` the figure was 0.698%; with `CC(=O)Nc1nc(C)c(-c2csc(Nc3ccc(S(N)(=O)=O)cc3)n2)s1`, -1.06%.

Regarding `Cn1nnc2c(N3CCN(c4ccccc4)CC3)ncnc21`, the “activity change, negative = inhibition” value was -8.03%. The same measure, in the same setting: then `CCN(C(=O)CSc1ncn[nH]1)c1cccc2ccccc12`, with 0.343%. `CC(=O)Nc1ccc(/C=C/C(=O)c2ccccc2)cc1`: the Potency was 1.35 µM (active). For `CC(=O)N/C(=C/c1ccc(OC(F)F)cc1)C(=O)O`, the “activity change, negative = inhibition” value is -0.154%.
